Results reported in PubChem BioAssay AID1159580 (chemical genetic matrix, 2015).
Out of some 5,500 compounds screened, about 2,000 (36%) were called active. About 18% were inconclusive and are not listed. Rule as the data show it: active = normalized growth mostly below about 0.91 (no sharp cut-off); inconclusive = no clear call, values can overlap the other calls; inactive = mostly above about 0.92. The list shows a part of the results.

Assay: chemical genetic growth profiling, strain panel (AID 1159580);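 also: tested at 20 µM; growth read once vehicle control cultures reached saturation at 30 °C; 1 = growth at the plate median or of vehicle wells; lower values mean less growth of the strain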
Settings: growth OD
[1] = S. cerevisiae deletion strains, locus YAL013W, strain DEP1, hits give low values
[2] = S. cerevisiae deletion strains, locus YBR229C, strain ROT2, hits give low values
[3] = S. cerevisiae deletion strains, locus YDL101C, strain DUN1, hits give low values
[4] = S. cerevisiae deletion strains, locus YDL134C, strain PPH21, hits give low values
[5] = S. cerevisiae deletion strains, locus YDR150W, strain NUM1, hits give low values
[6] = S. cerevisiae deletion strains, locus YEL061C, strain CIN8, hits give low values
[7] = S. cerevisiae deletion strains, locus YGR078C, strain PAC10, hits give low values
[8] = S. cerevisiae deletion strains, locus YHR030C, strain SLT2, hits give low values
[9] = S. cerevisiae deletion strains, locus YHR087W, strain rtc3, hits give low values
[10] = S. cerevisiae deletion strains, locus YJL187C, strain SWE1, hits give low values
[11] = S. cerevisiae deletion strains, locus YJR043C, strain POL32, hits give low values
[12] = S. cerevisiae deletion strains, locus YJR075W, strain HOC1, hits give low values
[13] = S. cerevisiae deletion strains, locus YKL190W, strain CNB1, hits give low values
[14] = S. cerevisiae deletion strains, locus YLR039C, strain RIC1, hits give low values
[15] = S. cerevisiae deletion strains, locus YLR058C, strain SHM2 (second series), hits give low values
[16] = S. cerevisiae deletion strains, locus YLR085C, strain ARP6, hits give low values
[17] = S. cerevisiae deletion strains, locus YLR262C, strain YPT6, hits give low values
[18] = S. cerevisiae deletion strains, locus YML094W, strain GIM5, hits give low values
[19] = S. cerevisiae deletion strains, locus YMR219W, strain ESC1, hits give low values
[20] = S. cerevisiae deletion strains, locus YMR263W, strain SAP30, hits give low values
[21] = S. cerevisiae deletion strains, locus YNL128W, strain TEP1, hits give low values
[22] = S. cerevisiae deletion strains, locus YNL153C, strain GIM3, hits give low values
[23] = S. cerevisiae deletion strains, locus YNL298W, strain CLA4 (second series), hits give low values
[24] = S. cerevisiae deletion strains, locus YNL322C, strain KRE1, hits give low values
[25] = S. cerevisiae deletion strains, locus YNR030W, strain Alg12, hits give low values
[26] = S. cerevisiae deletion strains, locus YOL006C, strain TOP1, hits give low values
[27] = S. cerevisiae deletion strains, locus YPL055C, strain LGE1, hits give low values
[28] = S. cerevisiae deletion strains, locus YPL241C, strain CIN2, hits give low values
[29] = S. cerevisiae deletion strains, locus YPR135W, strain CTF4, hits give low values
[30] = S. cerevisiae strains, strain wild type, hits give low values

Measured: normalized growth

Cc1onc(-c2c(Cl)cccc2Cl)c1C(=O)N1CCN(c2ncccc2C(F)(F)F)CC1
inactive: [1] 1.01 | [2] 1 | [3] 1.03 | [4] 0.988 | [5] 0.997 | [6] 1.03 | [7] 1 | [8] 0.908 | [9] 1 | [10] 0.992 | [11] 0.966 | [12] 0.999 | [13] 1 | [14] 0.99 | [15] 0.983 | [16] 0.921 | [17] 0.964 | [18] 1.11 | [19] 0.991 | [20] 0.977 | [21] 1 | [22] 1 | [23] 0.997 | [24] 0.994 | [25] 0.966 | [26] 0.934 | [27] 1.06 | [28] 0.99 | [29] 1.08 | [30] 0.972

COC(=O)c1cn(Cc2ccc(C(F)(F)F)cc2)cc(F)c1=O
inactive: [1] 1.02 | [2] 0.996 | [3] 0.996 | [5] 0.923 | [6] 0.998 | [7] 1 | [8] 1.08 | [9] 1 | [10] 1.04 | [11] 0.99 | [12] 1 | [14] 1.02 | [15] 0.996 | [16] 1.09 | [17] 1.04 | [18] 1.03 | [19] 1 | [20] 0.931 | [21] 1.01 | [22] 0.988 | [23] 1.02 | [24] 1.01 | [25] 1.02 | [26] 1.04 | [27] 0.921 | [28] 1.01 | [29] 1.05 | [30] 1.02

N/C(=N/OS(=O)(=O)c1ccc(Cl)cc1)c1ccc(C(F)(F)F)cc1
inactive: [1] 0.957 | [2] 0.978 | S. cerevisiae deletion strains, locus YCL061C, strain MRC1, hits give low values 0.946 | [3] 0.958 | [4] 0.978 | [5] 0.96 | [6] 0.997 | [7] 0.971 | [8] 0.915 | [9] 1.01 | [11] 0.97 | [12] 0.955 | [13] 0.981 | [14] 0.969 | [15] 0.976 | [16] 0.968 | [17] 0.999 | [18] 0.985 | [19] 0.99 | [20] 0.991 | [22] 0.976 | [23] 0.943 | [24] 0.967 | [25] 0.971 | [26] 0.897 | [27] 1.02 | [28] 0.965 | [29] 0.847 | [30] 0.973
